The text below walks through data of PubChem BioAssay (NCATS).

SMILES strings stand for the structures. Records with an inconclusive call do not appear. Activity calls are given as the source filed them. Calls follow the shape of the dose curve; as a rule, active = well fitted inhibition curve with a large enough effect; inconclusive = small, poorly fitted or top-dose-only effect; inactive = flat fitted curve, though single readings scatter. Where a SMILES comes first, the peptide text is derived from it. The star is where a group is joined. βNA = c1ccc2cc(N*)ccc2c1; Cbz = O=C(OCc1ccccc1)*
% is scaled to controls: 0 for no effect and ±100 for the full control effect.

In the test the test system is CRL-7250. Kind of test: Cytotoxic Profiling of Annotated Libraries Using Quantitative High-Throughput Screening (AID 1296008). Also: nearly all actives have a fitted effect of over 60% in size. Conditions: Five cell lines viability, CellTiter-Glo ATP luminescence, 48-72 h; max response: stronger effect = lower value. The procedure, abridged: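 Cells exposed to compounds for 48 or 72 hr at 37 degrees Celsius. Viability read as ATP-coupled luminescence with CellTiter-Glo after 10 min at room temperature.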
For orientation: In ATP-based viability assays light output follows the ATP content of the culture.
Consider `C/C(=C\CCC1(C)C2CC3C(C2)C31C)C(=O)O` (centres undefined), for which the result was inactive.

On to `CCCC1=CC2=C(CO1)C(=O)C(C)(O)C(OC(=O)c1c(C)cc(OC)cc1O)C2` (centres undefined), for which the max response is -6.12% (inactive).

Regarding `COc1cnc(-n2cnc(C)n2)c2[nH]cc(C(=O)C(=O)N3CCN(C(=O)c4ccccc4)CC3)c12`, the compound was classed as inactive.

On to `CCCC/C=C\CCCCCc1cc(=O)c2ccccc2n1C`, for which the max response is -5.2% (inactive).

With `CCN1CCN(C(=O)N[C@@H](C(=O)N[C@@H]2C(=O)N3[C@@H]2SC(C)(C)[C@@H]3C(=O)O)c2ccccc2)C(=O)C1=O`, the max response was -7% (inactive).

In the case of `C[C@@H]1O[C@@H](O[C@@H]2[C@@H](O)[C@H](O[C@H]3[C@H](O[C@H]4CC[C@@]5(C)C(CC[C@]6(C)C5CC=C5[C@@H]7CC(C)(C)CC[C@]7(C(=O)O[C@@H]7O[C@H](CO)[C@@H](O)[C@H](O)[C@H]7O)CC[C@]56C)C4(C)C)O[C@H](C(=O)O)[C@@H](O)[C@@H]3O)OC[C@H]2O)[C@H](O)[C@H](O)[C@H]1O` (some centres undefined), the max response is 2.65% (inactive).

Consider `COC(=O)C1=COC(O[C@@H]2O[C@H](CO)[C@@H](O)[C@H](O)[C@H]2O)/C(=C\COC(=O)/C=C/c2ccccc2)C1CC(=O)OCCc1ccc(O)cc1` (some centres undefined), for which the max response is -7.39% (inactive).

In the case of `C=CC(C)(O)CC/C=C(\C)C1CC=C(C)C(=O)O1` (centres undefined), the call was inactive.

Turning to `COc1cc(/C=C/C(=O)OC[C@H]2O[C@@H](OC3CC(C)=C(C(=O)O)C(C)(C)C3)[C@H](O)[C@@H](O)[C@@H]2O)cc(OC)c1O` (some centres undefined), the max response is -3.13% (inactive).

Regarding `CC1(C)C[C@H](O)C[C@@]2(C)[C@H]1[C@H](O)C=C1COC(=O)[C@@]12O`, the call was inactive.

Turning to `O=C(O)Cc1cn([C@@H]2O[C@H](CO)[C@@H](O)[C@H](O)[C@H]2O[C@@H]2O[C@H](CO)[C@@H](O)[C@H](O)[C@H]2O)c2ccccc12`, the max response is -3.23% (inactive).

Consider `C=C1CC[C@@]2(OC1)O[C@H]1CC3[C@@H]4CC=C5C[C@@H](O)C[C@@H](O[C@@H]6OC[C@H](O)[C@H](O)[C@H]6O[C@@H]6O[C@@H](C)[C@H](O)[C@@H](O)[C@H]6O)[C@]5(C)C4CC[C@]3(C)[C@H]1[C@@H]2C` (some centres undefined), for which the result was inactive.

Consider `CC(C)CC(NC(=O)OCc1ccccc1)C(=O)NC(CC(C)C)C(=O)NC(CCC(=O)O)C(=O)Nc1ccc2ccccc2c1` (stereo not drawn) (Cbz-Leu-Leu-Glu-βNA; configuration not given here), for which the max response is -12.3% (inactive).

Turning to `OC[C@@]1(O)CO[C@H](OC[C@H]2O[C@@H](OC(CCCCc3ccc(O)cc3)CCc3ccc(O)cc3)[C@H](O)[C@@H](O)[C@@H]2O)[C@@H]1O` (some centres undefined), the max response was -9.7% (inactive).

`Nc1ccc(-n2nc(C(F)(F)F)cc2C(F)(F)F)cc1`: the max response is 1.57% (inactive).

Turning to `C/C(=C\C(=O)C[C@@]12C(=O)O[C@]3(C)CC[C@H]1C[C@H]23)C(N)=O`, the max response is -61.5% (inactive).

For `Nc1ncnc2c1C(=O)N(c1ccc(C3CCC(CC(=O)O)CC3)cc1)CCO2` (centres undefined), the max response is 2.41% (inactive).

Turning to `COC1OC(=O)C2=C1C1(C)CCCC(C)(C)C1CC2O` (centres undefined), the max response is -6.21% (inactive).

Regarding `C=C(CC/C=C(\C)C(=O)O)C1(O)CC=C(C)CC1` (centres undefined), the max response is 2.5% (inactive).

On to `CC(C)Oc1ccc(-c2nc(-c3cccc4c3CCC4NCCC(=O)O)no2)cc1C#N` (centres undefined), for which the max response is 0.795% (inactive).

Take `C=C1CC[C@@]2(OC1)O[C@H]1CC3[C@@H]4CC=C5C[C@H](O[C@H]6OC[C@@H](O)C(O)[C@@H]6O[C@@H]6O[C@@H](C)[C@H](O)[C@@H](O[C@@H]7O[C@H](CO)[C@@H](O)[C@H](O)[C@H]7O)[C@H]6O)C[C@@H](O)[C@]5(C)C4CC[C@]3(C)[C@H]1[C@@H]2C` (some centres undefined): the max response was 3.7% (inactive).

As for `CC(C)c1cc2c(c(O)c1O)[C@@]13CCCC(C)(C)C1[C@@H](O)[C@@H]2OC3=O` (some centres undefined), the max response was 4.77% (inactive).

`COc1cccc(C)c1C(=O)O[C@@H]1C[C@H](O[C@H]2[C@H](O)C[C@H](O[C@@H]3CCC[C@H]4[C@H]3C=C[C@@H]3CCCC/C=C/[C@H]5C=C(C(=O)O)[C@@H](C)C[C@@]56OC(=O)C(=C6O)OC(=O)[C@@]34C)O[C@@H]2C)O[C@H](C)[C@H]1O`: the max response is -2.06% (inactive).

With `CC(=O)OC1C(CO)OC(O[C@H]2[C@H](OC(=O)[C@]34CCC(C)(C)C[C@H]3C3=CCC5[C@@]6(C)CC[C@H](O[C@@H]7O[C@H](C(=O)O)[C@@H](O)[C@H](O[C@@H]8OC[C@@H](O)[C@H](O)[C@H]8O)[C@H]7O[C@@H]7O[C@H](CO)[C@H](O)[C@H](O)[C@H]7O)[C@@](C)(C=O)C6CC[C@@]5(C)[C@]3(C)C[C@H]4O)O[C@H](C)[C@H](OC3OC(C)C(OC4OCC(O)C(O)C4O)C(O)C3O)[C@@H]2O)C(O)C1O` (some centres undefined), the max response was -0.582% (inactive).

`CC(C)=CCC/C(C)=C/CO[C@@H]1O[C@H](CO[C@@H]2O[C@@H](CO)[C@H](O)[C@H]2O)[C@@H](O)[C@H](O)[C@H]1O`: the max response is -10.8% (inactive).

As to `O=C(c1ccc(Cl)c([N+](=O)[O-])c1)N1CCN(c2ccccc2F)CC1`, the max response is -5.45% (inactive).

On to `COc1cc(O)c2c(c1Cl)CC(C)OC2=O` (centres undefined), for which the result was inactive.

Turning to `CCCCNc1nc(N)c2[nH]c(=O)n(Cc3ccc(OCCN(C)C)nc3)c2n1`, the max response was -6.94% (inactive).

Turning to `CC(O)C(=O)/C=C/C=C/C(=O)OC1C=C2COC(=O)C2(O)C2(C)CCCC(C)(C)C12` (centres undefined), the max response was -6.23% (inactive).

As to `CC1(C)CC[C@]2(C(=O)O)CC[C@]3(C)C(=CCC4[C@@]5(C)CC[C@H](O[C@@H]6O[C@H](C(=O)O)[C@@H](O)[C@H](O[C@@H]7O[C@H](CO)[C@H](O)[C@H](O)[C@H]7O)[C@H]6O[C@@H]6O[C@H](CO)[C@@H](O)[C@H](O)[C@H]6O)C(C)(C)C5CC[C@]43C)[C@@H]2C1` (some centres undefined), the max response is 3.2% (inactive).

Consider `CC(=O)OC(C)(C)/C=C/C(=O)[C@](C)(O)C1[C@H](O)C[C@@]2(C)[C@@H]3CC=C4[C@@H](C[C@H](O[C@@H]5O[C@H](CO)[C@@H](O)[C@H](O)[C@H]5O)C(=O)C4(C)C)[C@]3(C)C(=O)C[C@]12C` (some centres undefined), for which the compound was called inactive.

On to `CC1=CC(=O)CC(C)(C)[C@@]1(O)/C=C/C(C)O[C@@H]1O[C@H](CO)[C@@H](O)[C@H](O)[C@H]1O` (some centres undefined), for which the max response was -4.8% (inactive).

For the compound `CC(C)C1NC(=O)C(CC2(O)c3ccccc3N3C(=O)C(Cc4ccccc4)NC32)NC1=O` (centres undefined), the compound was classed as inactive.

Consider `OC[C@@]1(O)CO[C@H](OC[C@H]2O[C@@H](OC(CCCCc3ccc(O)cc3)CCc3ccc(O)cc3)[C@H](O[C@H]3OC[C@](O)(CO)[C@H]3O)[C@@H](O)[C@@H]2O)[C@@H]1O` (some centres undefined), for which the max response is -11.2% (inactive).

As for `COC(=O)c1c(CC=C(C)C)c(OC2OC(CO)C(O)C(O)C2O)c2ccccc2c1OC1OC(CO)C(O)C(O)C1O` (centres undefined), the compound was called inactive.

For `C[C@]1(O)CC[C@@H]2C(C(=O)O)=CO[C@@H](O[C@@H]3O[C@H](COC(=O)/C=C/c4ccc(O)c(O)c4)[C@@H](O)[C@H](O)[C@H]3O)[C@@H]21`, the outcome was inactive.

On to `CC(C)(O)C1CC=C(C(=O)OC[C@H]2O[C@@H](Oc3cc(C(=O)O)cc(O)c3O)[C@H](O)[C@@H](O)[C@@H]2O)CC1` (some centres undefined), for which the max response was 1.76% (inactive).

Consider `COc1cc2c(cc1O)CC(O)(CO)C(CO)C2c1ccc(OC2OC(CO)C(O)C(O)C2O)c(OC)c1` (centres undefined), for which the compound was classed as inactive.

For the compound `O=C(O)CC/C=C\C[C@H]1CO[C@@H](c2ccccc2Cl)O[C@H]1c1ccccc1O`, the max response is 3.51% (inactive).
